Data on 6 molecules can be found in PubChem BioAssay (NCATS).

A short description of test [1]: OV-KATE Cancer Cell Toxicity qHTS against the NCATS CANVASS Library (AID 1347345). Also: potency is read from the fitted curve at half-maximal effect. The essentials:
(§1)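 In this cytotoxicity screen, 1000 cells per well rested 4 hours, then received compound (11 concentrations) for a 72-hour incubation; an ATP-dependent luminescent signal (CellTiter-Glo) was the endpoint.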

Test [2] in a line: HPAF-II Cancer Cell Toxicity qHTS against the NCATS CANVASS Library (AID 1347346). Also: nearly all actives have a fitted effect of over 55% in size. Also: potency is read from the fitted curve at half-maximal effect. A digest of the protocol:
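Using 1000 HPAF-II cells per well, we titrated compounds over 11 concentrations for 72 h at 37 degrees C/5% CO2, with bortezomib as control. Cell survival was quantified by CellTiter-Glo luminescence.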
On the technique in general: qHTS replaces the single test concentration by a dilution series.

Test [3] can be described thus: OV-SAHO Cancer Cell Toxicity qHTS against the NCATS CANVASS Library (AID 1347348). Also: nearly all actives have a fitted effect of over 55% in size. Also: potency is read from the fitted curve at half-maximal effect. A digest of the protocol:
as §1

Test [4] is described as follows: U-118MG Cancer Cell Toxicity qHTS against the NCATS CANVASS Library (AID 1347351). Also: potency is read from the fitted curve at half-maximal effect. The essentials: as §1
Test [5] is described as follows: HPAF-II 24hr Apoptosis Induction qHTS against the NCATS CANVASS Library (AID 1347356). The essentials:
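Using an 11-point qHTS format, HPAF-II cells in DMEM/10% FBS received compounds for 24 h; doxorubicin titration as control. Caspase-3/7 activity quantified by DEVD-luciferase luminescence.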

Test [6] in a line: HPAF-II 12hr Apoptosis Induction qHTS against the NCATS CANVASS Library (AID 1347358). A digest of the protocol: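 Twelve-hour compound exposure of HPAF-II cells in DMEM with 10% FBS, then luminescent Caspase-Glo 3/7 detection after 15 min at room temperature; doxorubicin control.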
The nature of test [7]: HEK293 24hr Apoptosis Induction qHTS against the NCATS CANVASS Library (AID 1347359). A digest of the protocol:
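Caspase-3/7 activation measured as luminescence from the DEVD-based Caspase-Glo reagent, 15 min at room temperature, following 24-hour compound treatment of HEK293 cells.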

A short description of test [8]: HPAF-II 18hr Apoptosis Induction qHTS against the NCATS CANVASS Library (AID 1347360). A digest of the protocol: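 HPAF-II cells at 500/well were exposed for 18 h at 37 C to an 11-point compound series. Caspase-3/7 activity was read by Caspase-Glo luminescence after 15 min at RT.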
For test [9], the target named is Luciferin 4-monooxygenase (Photinus pyralis) (UniProt P08659). The test is described as follows: Firefly luciferase counterscreen qHTS: Assay Interference Panel against the NCATS CANVASS Library (AID 1347363). Also: series mostly up to about 57 µM. The essentials: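 Luminescence inhibition readout: compounds (11-point qHTS) sat 15 min at room temperature with substrate mix (0.013 mM luciferin and ATP), then firefly luciferase was added and signal read 5 min later.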
Sequence of Luciferin 4-monooxygenase (Photinus pyralis) (P08659 whole entry, looked up): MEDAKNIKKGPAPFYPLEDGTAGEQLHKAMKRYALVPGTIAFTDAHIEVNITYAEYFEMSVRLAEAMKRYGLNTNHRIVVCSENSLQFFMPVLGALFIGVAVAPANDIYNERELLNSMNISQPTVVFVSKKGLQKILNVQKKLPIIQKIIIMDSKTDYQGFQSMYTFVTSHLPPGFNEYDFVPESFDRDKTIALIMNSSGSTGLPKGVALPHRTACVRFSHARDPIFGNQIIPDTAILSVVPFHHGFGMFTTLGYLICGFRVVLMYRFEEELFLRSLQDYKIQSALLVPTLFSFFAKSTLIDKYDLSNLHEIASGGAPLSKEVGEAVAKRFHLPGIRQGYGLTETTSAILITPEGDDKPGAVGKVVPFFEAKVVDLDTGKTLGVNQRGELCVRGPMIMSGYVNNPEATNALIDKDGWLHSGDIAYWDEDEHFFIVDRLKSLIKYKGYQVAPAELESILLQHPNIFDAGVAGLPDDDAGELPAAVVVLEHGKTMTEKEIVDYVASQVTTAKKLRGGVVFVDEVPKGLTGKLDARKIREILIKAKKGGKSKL
On the technique in general: The purpose of a counterscreen is to sort out artefacts and off-target activity.

The nature of test [10]: qHTS for ATAD5 Agonist screened against the NCATS CANVASS Library (AID 1347367).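 Also: luciferase reporter driven by ATAD5 which rises upon DNA damage.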 The essentials:
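Luciferase reporter under ATAD5 control, stably integrated in HEK293T cells (2000/well). Compounds (11 points) incubated 16 h at 37C; viability read first by CellTiter-Fluor, then luminescence reporting ATAD5 activation. MMS positive control.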

Test [11] in a line: MCF7 Cancer Cell Toxicity qHTS against the NCATS CANVASS Library (AID 1347369). The essentials: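 MCF7 cells (500/well) were exposed 72 h at 37 °C to compounds in an 11-point series. Viability was read as ATP content by CellTiterGlo luminescence.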
A short description of test [12]: qHTS for ATAD5 Antagonist screened against the NCATS CANVASS Library (AID 1347370). Also: nearly all actives have a fitted effect of over 65% in size. Also: potency is read from the fitted curve at half-maximal effect. The essentials:
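HEK293T-ATAD5 luc reporter, 2000 cells/well; 5hr attach; cpd + 10 uM 5-FUrd; 16hr 37C, 5% CO2. Readouts: CellTiter-Fluor fluorescence (1hr), then Amplite luciferase luminescence (30min RT).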

Test [13] is described as follows: J3T Cancer Cell Toxicity qHTS against the NCATS CANVASS Library (AID 1347371). Also: potency is read from the fitted curve at half-maximal effect. The essentials:
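ATP-based cytotoxicity in canine J3T cells: 72 hr exposure at 37C, 11-point titration, CellTiterGlo luminescent detection.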

Test [14] has as its target Nuclear receptor subfamily 1 group I member 3 (Homo sapiens) (UniProt Q14994). The test is described as follows: qHTS for Constitutive Androstane Receptor (CAR) Agonist screened against the NCATS CANVASS Library (AID 1347373).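 Also: every well also contained 1.5 µM PK11195 alongside the test compound.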 The essentials: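 In an 11-point concentration series, compounds were incubated 24hr with HepG2 cells carrying hCAR and a CYP2B6-2.2kb reporter, with PK11195 at 1.5uM final. A CellTiter-Fluor viability read preceded the ONE-Glo luminescence read.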

The nature of test [15]: 10-beta competent E. coli microbial cell viability qHTS against the NCATS CANVASS Library (AID 1347376). Also: series mostly up to about 46 µM. A digest of the protocol:
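Overnight 37C exposure of 10-beta E. coli (0.2 OD) to an 11-point concentration series; ATP-based luminescence after 20 min room-temperature reagent incubation; daunomycin as control.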

Test [16] can be described thus: qHTS for H2AX Agonists against the NCATS CANVASS Library (AID 1347378). Also: potency is read from the fitted curve at half-maximal effect. A digest of the protocol: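 CHO-K1 cells (1000/well, overnight at 37C) exposed to compounds at several concentrations for 3 hr at 37C, 0.76% DMSO final. Lysates read by TR-FRET (phospho-H2AX S139 Eu-cryptate antibody / H2AX-d2 antibody) after 24 hr at room temperature; 665/615 nm ratio.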
The nature of test [17]: qHTS for Inflammasome Signaling Inhibitors: IL-1-beta AlphaLISA screen against the NCATS CANVASS Library (AID 1347379).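 Also: human THP-1 cells primed with LPS then triggered with ATP.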 The essentials:
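THP-1, 1 hr compound pre-incubation, then LPS 250 ng/mL + ATP 1.25 mM (final); 16 hr total with compound; IL-1B AlphaLISA, ex 680/em 615 nm; 11-point qHTS, up to 57.5 uM final.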

Test [18] can be described thus: Cytotoxicity qHTS for assessment of Hepg2 cells membrane integrity screened against the NCATS CANVASS Library (AID 1347387). The essentials:
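Membrane damage in HepG2 monolayers was estimated from released LDH, measured with CytoTox-ONE (ex 560/em 590 nm), after 5 hr treatment across 0.59 nM - 46 uM final.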

The nature of test [19]: Vero-766 cells viability qHTS against the NCATS CANVASS Library: Counterscreen for Zika virus inhibition assay (AID 1347394). Also: series mostly up to about 46 µM; nearly all actives have a fitted effect of over 60% in size. A digest of the protocol: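 Vero 766 cells (1000/well), without Zika virus, were exposed to compounds for 72 h at 37C. Viability was measured by CellTiter Glo luminescence. Media-only wells served as 100% inhibition.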
Test [20] in a line: Viability qHTS for inhibitors of the SERCaMP assay screened against the NCATS CANVASS Library (AID 1347400). Also: nearly all actives have a fitted effect of over 70% in size. Also: potency is read from the fitted curve at half-maximal effect. A digest of the protocol: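 Measures loss of viability in SERCaMP reporter SH-SY5Y cells treated for 48 h with compounds; luminescent ATP detection by CellTiter-Glo.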

Inconclusive results are not listed. Calls of active or inactive are those of the source. Calls follow the shape of the dose curve; as a rule, active = well fitted curve in the direction sought with a large enough effect; inconclusive = small, poorly fitted or top-dose-only effect, or another doubt; inactive = no such curve, though single readings can be large; an effect the other way counts as inactive or inconclusive.

Sequence of Nuclear receptor subfamily 1 group I member 3 (Homo sapiens) (Q14994 whole entry, looked up): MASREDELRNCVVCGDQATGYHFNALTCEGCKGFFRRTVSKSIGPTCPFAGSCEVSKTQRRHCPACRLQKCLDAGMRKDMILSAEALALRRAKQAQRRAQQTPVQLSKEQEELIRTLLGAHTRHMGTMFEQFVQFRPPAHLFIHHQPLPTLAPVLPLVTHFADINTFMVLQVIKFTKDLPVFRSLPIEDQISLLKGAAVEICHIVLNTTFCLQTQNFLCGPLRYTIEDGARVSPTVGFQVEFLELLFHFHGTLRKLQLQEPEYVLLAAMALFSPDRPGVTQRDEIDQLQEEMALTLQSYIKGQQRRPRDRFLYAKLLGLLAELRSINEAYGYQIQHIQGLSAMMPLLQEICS

With `C=C1C(=O)C[C@H]2C[C@@H]1[C@]2(C)CCC=C(C)C`, the Potency result in [1], in test [2], in test [3], in [4], in test [6] and in [7] was “inactive” throughout. Further, the Potency entry in test [8], in [9], in test [10], in test [11], in [12] and in test [13] was “inactive” each time. The Potency result in test [16], in test [17], in test [19] and in test [20] was “inactive” in each case. For the same molecule, the result in test [5], in test [14], in test [15] and in test [18] was inactive.
Take `C[C@@]12C[C@@H](C[C@H]3C(=O)O[C@@H](c4ccoc4)[C@H](OC(=O)c4ccccc4)[C@@H]31)OC2=O`: the Potency entry in test [1], in test [2], in test [3], in [4], in test [6] and in test [7] was “inactive” each time. The Potency entry in [8], in [9], in test [10], in test [11], in [12] and in test [13] was “inactive” in each case. The Potency result in test [16], in test [17] and in [20] was “inactive” in each case. Also, the molecule was called inactive in test [5], in test [14], in [15] and in test [18].
On to `C=C1C(=O)O[C@H]2[C@H]1CC/C(CO)=C\CC[C@@]1(C)O[C@@H]21`, for which the Potency is 18.8 µM (active) in [1]; 16.8 µM (active) in test [2]; 23.6 µM (active) in test [3]; 18.8 µM (active) in test [4]; 20.9 µM (active) in test [12]; 18.7 µM (active) in test [13]. For the same molecule, the values for the Potency in test [16], in test [17] and in [20] were 21.7 µM (active), 6.11 µM (active) and 34 µM (active), respectively. Further, the result in test [5], in [14] and in test [15] was inactive. The Potency result in test [6], in [7], in test [8], in test [9], in test [10] and in test [19] was “inactive” each time.
Consider `O=c1cc(-c2ccc(O)c(O[C@@H]3O[C@H](CO)[C@@H](O)[C@H](O)[C@H]3O)c2)oc2cc(O[C@@H]3O[C@H](CO)[C@@H](O)[C@H](O)[C@H]3O)cc(O)c12`, for which the Potency entry in test [1], in [2], in [3], in [4], in test [6] and in [7] was “inactive” throughout. In addition, the Potency entry in [8], in test [9], in test [10], in test [11], in test [12] and in [13] was “inactive” in each case. Besides, the Potency entry in test [16], in [17], in [19] and in test [20] was “inactive” in each case. Further, the call in [5], in test [14], in test [15] and in [18] was inactive.
In the case of `COC1C(O)C(OC(N)=O)C(Oc2ccc3c(O)c(NC(=O)c4ccc(O)c(CC=C(C)C)c4)c(=O)oc3c2C)OC1(C)C` (stereo not drawn), the Potency entry in [1], in [2], in [3], in [4], in [6] and in test [7] was “inactive” in each case. Besides, the Potency result in test [8], in [9], in [10], in test [11], in test [12] and in [13] was “inactive” in each case. The Potency result in test [16], in test [17], in test [19] and in test [20] was “inactive” in each case. Besides, the molecule was classed as inactive in test [5], in test [14] and in [18].
With `CC(C)(Br)[C@@H](Cl)C[C@H](Br)[C@](C)(Cl)/C=C/Br`, the figures for the Potency in test [1], in test [2] and in test [4] were 23.6 µM (active), 26.6 µM (active) and 18.8 µM (active), respectively. Further, the molecule was classed as inactive in test [5], in [14], in test [15] and in test [18]. The Potency entry in [6], in [7], in test [8], in [9], in test [10] and in [11] was “inactive” each time. Moreover, the Potency result in test [12], in test [13], in test [16] and in test [19] was “inactive” throughout.
